± gives the standard deviation of the averaged measurements. The full ranking holds about 33,000 sequences; the median of “E-score (dimensionless, -0.5 to 0.5)” is about -0.049, and the highest 2% start at about 0.37. The full list was thinned out, with the highest values kept by preference.
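Further: 200 nM protein in PBS on universal arrays averaged over duplicate arrays.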

The test concerns T1, PmTbr T-box DNA-binding domain (GST fusion).
T1 sequence: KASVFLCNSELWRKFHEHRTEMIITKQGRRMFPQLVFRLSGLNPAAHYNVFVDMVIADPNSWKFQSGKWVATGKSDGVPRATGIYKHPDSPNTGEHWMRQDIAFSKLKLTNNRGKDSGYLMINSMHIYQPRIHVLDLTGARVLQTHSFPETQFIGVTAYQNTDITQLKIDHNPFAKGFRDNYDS
Nature of the test: PBM E-score of 8-mer (E-score (dimensionless, -0.5 to 0.5)); Tbr is Tbrain of the sea star Patiria miniata (Pm) or the sea urchin Strongylocentrotus purpuratus (Sp); higher = stronger binding preference. Conditions: the construct has about 5 more residues each side. How it is done: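 Universal protein-binding microarray (Agilent AMADID 016060, 60-bp probes with a 35-bp variable region) incubated with 200 nM GST-fused Patiria miniata Tbr T-box DNA-binding domain (residues 272-466) in PBS pH 7.5. Scored for every ungapped 8-mer (given with its reverse complement) by the Universal PBM Analysis Suite as E-score (modified Wilcoxon-Mann-Whitney enrichment, range -0.5 to 0.5; >0.45 counts as bound) and Z-score of median probe intensity. Two replicate arrays (datasets 1 and 2).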
As for CGCTTCAA, the “PBM E-score of 8-mer” value was 0.0949 ± 0.078.

Consider ATCCATTG, for which the “PBM E-score of 8-mer” value was found to be -0.235 ± 0.089.

AACTAGGC: the “PBM E-score of 8-mer” value is -0.0964 ± 0.044.

As for CACCTTCG, the “PBM E-score of 8-mer” value came out at 0.431 ± 0.02.

As to ATGTGTGG, the “PBM E-score of 8-mer” value was 0.3184 ± 0.0012.

Turning to CTGAGAAC, the “PBM E-score of 8-mer” value was -0.052 ± 0.016.

On to AACTGGAG, for which the “PBM E-score of 8-mer” value was -0.0661 ± 0.0033.

Regarding ACACTTAG, the “PBM E-score of 8-mer” value was 0.416 ± 0.0068.

With CACACTCC, the “PBM E-score of 8-mer” value was found to be 0.402 ± 0.016.

As to TGGGTGAA, the “PBM E-score of 8-mer” value is -0.158 ± 0.043.

As for GGAGGTCA, the “PBM E-score of 8-mer” value was 0.0158 ± 0.0067.

Consider CCAGGTGC, for which the “PBM E-score of 8-mer” value amounted to 0.379 ± 0.014.

With CAGTCCTC, the “PBM E-score of 8-mer” value is -0.118 ± 0.032.

Turning to ACACCACC, the “PBM E-score of 8-mer” value is 0.405 ± 0.0043.

Turning to GGTGCTAA, the “PBM E-score of 8-mer” value came to 0.4753 ± 0.00081.

For the sequence CACATTGG, the “PBM E-score of 8-mer” value was 0.281 ± 0.053.

GACTACCA: the “PBM E-score of 8-mer” value is -0.0358 ± 0.082.

For ATTCAGAG, the “PBM E-score of 8-mer” value was -0.13 ± 0.0013.

Consider CCTCGCAC, for which the “PBM E-score of 8-mer” value was determined as 0.42 ± 0.014.

As for CAGTGTGC, the “PBM E-score of 8-mer” value was 0.0644 ± 0.04.

TAACACCA: the “PBM E-score of 8-mer” value was found to be 0.451 ± 0.0075.

For the sequence GAAGGTAC, the “PBM E-score of 8-mer” value is -0.214 ± 0.046.

For TATCTACA, the “PBM E-score of 8-mer” value was determined as -0.0338 ± 0.029.

CGAGGTTA: the “PBM E-score of 8-mer” value is 0.0486 ± 0.017.

Regarding GTGTGCCA, the “PBM E-score of 8-mer” value is 0.237 ± 0.025.

With AACCTACC, the “PBM E-score of 8-mer” value was -0.0696 ± 0.071.

As to ACTATGCC, the “PBM E-score of 8-mer” value is -0.0992 ± 0.096.

For the sequence AGGTTCTC, the “PBM E-score of 8-mer” value came to 0.0874 ± 0.028.

In the case of CACCTCAC, the “PBM E-score of 8-mer” value stood at 0.4504 ± 0.0025.

Turning to CTCGAGGC, the “PBM E-score of 8-mer” value was -0.039 ± 0.098.

Turning to CGCTACCA, the “PBM E-score of 8-mer” value was 0.243 ± 0.024.

On to AAATGTGG, for which the “PBM E-score of 8-mer” value was 0.0797 ± 0.052.

With AATGTGTC, the “PBM E-score of 8-mer” value amounted to 0.425 ± 0.0071.

With CTGTTGGA, the “PBM E-score of 8-mer” value was 0.0599 ± 0.038.

For the sequence ATTGACAA, the “PBM E-score of 8-mer” value was 0.304 ± 0.043.

CTCGACAG: the “PBM E-score of 8-mer” value stood at 0.244 ± 0.018.

On to ATCACACC, for which the “PBM E-score of 8-mer” value came to 0.4877 ± 0.0026.

With ACGAATGG, the “PBM E-score of 8-mer” value is 0.0417 ± 0.027.

In the case of CCACAACA, the “PBM E-score of 8-mer” value is 0.203 ± 0.049.

For AATCACAG, the “PBM E-score of 8-mer” value was found to be 0.0723 ± 0.038.

In the case of CGAGACTC, the “PBM E-score of 8-mer” value came to 0.0667 ± 0.093.

For GCCATTCA, the “PBM E-score of 8-mer” value is 0.104 ± 0.018.

Regarding AGCTGTCA, the “PBM E-score of 8-mer” value stood at 0.3661 ± 0.003.

As for GATACTTA, the “PBM E-score of 8-mer” value is -0.121 ± 0.055.

With CGCGAAAC, the “PBM E-score of 8-mer” value came out at 0.355 ± 0.0087.

With GGGCCTAA, the “PBM E-score of 8-mer” value is -0.148 ± 0.024.

Take CCCGACCA: the “PBM E-score of 8-mer” value was -0.0729 ± 0.075.

With AATCGCGC, the “PBM E-score of 8-mer” value was 0.311 ± 0.024.

Turning to TTGCCAAA, the “PBM E-score of 8-mer” value is 0.11 ± 0.066.

Consider ACTAGCAA, for which the “PBM E-score of 8-mer” value is 0.00762 ± 0.0026.

For CCCACCTC, the “PBM E-score of 8-mer” value amounted to 0.2907 ± 0.0021.

For AACCTCCG, the “PBM E-score of 8-mer” value came out at 0.0421 ± 0.042.

As to CACCTACC, the “PBM E-score of 8-mer” value is 0.413 ± 0.015.

GTGATAAA: the “PBM E-score of 8-mer” value is 0.339 ± 0.07.

With CGTGTTAC, the “PBM E-score of 8-mer” value was 0.349 ± 0.015.

ATGTTGAA: the “PBM E-score of 8-mer” value is -0.107 ± 0.017.

Consider ATAACATC, for which the “PBM E-score of 8-mer” value was -0.101 ± 0.065.

ATCTTAAT: the “PBM E-score of 8-mer” value is -0.171 ± 0.13.

In the case of TAGTGATA, the “PBM E-score of 8-mer” value was 0.245 ± 0.035.

In the case of AAGTGCCC, the “PBM E-score of 8-mer” value is -0.143 ± 0.0036.

As to CGCAACAC, the “PBM E-score of 8-mer” value was 0.356 ± 0.033.

With CTTCCCCC, the “PBM E-score of 8-mer” value turned out to be -0.166 ± 0.07.

Regarding GACGTCTC, the “PBM E-score of 8-mer” value was -0.235 ± 0.013.

In the case of CTGACGAA, the “PBM E-score of 8-mer” value is 0.0955 ± 0.048.

Regarding GCCACCCA, the “PBM E-score of 8-mer” value is 0.0536 ± 0.024.

Take AACCTATA: the “PBM E-score of 8-mer” value stood at -0.0111 ± 0.13.

On to GACACGTA, for which the “PBM E-score of 8-mer” value was 0.317 ± 0.029.

Consider ATTATCAG, for which the “PBM E-score of 8-mer” value was determined as -0.0355 ± 0.028.

ACTCGCCA: the “PBM E-score of 8-mer” value is 0.144 ± 0.015.

On to ACAGTTAG, for which the “PBM E-score of 8-mer” value is 0.0702 ± 0.027.

For the sequence CTTTTCTA, the “PBM E-score of 8-mer” value was 0.0811 ± 0.085.

Take GCGTCACA: the “PBM E-score of 8-mer” value is 0.307 ± 0.014.

AACACTTA: the “PBM E-score of 8-mer” value was 0.42 ± 0.019.

Consider CTCTTTTA, for which the “PBM E-score of 8-mer” value came to 0.105 ± 0.092.

For ACGGCTCT, the “PBM E-score of 8-mer” value was -0.15 ± 0.033.

With CACCTCGA, the “PBM E-score of 8-mer” value was determined as 0.4483 ± 0.002.

In the case of CGTCCCAG, the “PBM E-score of 8-mer” value was found to be -0.151 ± 0.0033.

As for CGTTGTGA, the “PBM E-score of 8-mer” value turned out to be 0.2 ± 0.0095.

As for ATGCTCGG, the “PBM E-score of 8-mer” value was 0.00834 ± 0.022.

With AAGCGCCC, the “PBM E-score of 8-mer” value came to -0.0238 ± 0.0037.

Take ACACTTCA: the “PBM E-score of 8-mer” value amounted to 0.441 ± 0.017.

In the case of AACAAGCT, the “PBM E-score of 8-mer” value came to -0.168 ± 0.035.

Take ACGTGTCT: the “PBM E-score of 8-mer” value was found to be 0.198 ± 0.0036.

Regarding ACGTGTCA, the “PBM E-score of 8-mer” value came to 0.4563 ± 0.0033.

On to GAATTCCC, for which the “PBM E-score of 8-mer” value was 0.0309 ± 0.029.

As for TAACAAGA, the “PBM E-score of 8-mer” value was 0.0263 ± 0.085.

The values are drawn from the supplement of paper PMC4166925.
